Shown are actives, neighbours in structure and some others; about 7.4% of the full set was active somewhere.
D1 allo mod: allosteric modulators of human D1 dopamine receptor | 58,000 compounds, 5.9% hits | B-score at 10 µM | HEK293 D1, CRE-luciferase, dopamine EC30 potentiation; actives deviate in either direction | P21728;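 active means luminescence count or its row- and column-corrected plate score outside the 99.7% band of the plate's sample wells, on either side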
Target sequence (P21728 whole entry, looked up): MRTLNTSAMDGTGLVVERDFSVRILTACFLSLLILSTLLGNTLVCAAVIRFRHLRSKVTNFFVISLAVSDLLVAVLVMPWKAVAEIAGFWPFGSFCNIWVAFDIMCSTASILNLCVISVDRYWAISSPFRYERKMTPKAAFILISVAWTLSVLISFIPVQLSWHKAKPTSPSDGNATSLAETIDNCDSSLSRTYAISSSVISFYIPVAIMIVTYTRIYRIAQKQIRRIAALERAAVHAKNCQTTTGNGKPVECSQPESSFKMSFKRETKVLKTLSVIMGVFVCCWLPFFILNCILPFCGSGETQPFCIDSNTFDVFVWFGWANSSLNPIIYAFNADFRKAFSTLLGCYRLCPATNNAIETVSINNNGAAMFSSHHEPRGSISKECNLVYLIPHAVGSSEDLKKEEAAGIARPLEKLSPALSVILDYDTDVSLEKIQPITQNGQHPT
DAT uptake mod: human DAT dopamine uptake with cocaine, either direction. Q01959. LLC-PK1 hDAT cells, [14C]-dopamine uptake with cocaine IC80; actives deviate in either direction. B-score at 10 µM. 110,000 compounds, 1.3% hits. AID 449768;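 active means Z score or B-score, a plate-position-corrected score, falls beyond the plate's 99.7% confidence bounds, in either direction; inactive means both scores lie inside the 99.7% bounds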;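 further: scored against the spread of the other compound wells on the same plate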
M1 ag: activates the M1 muscarinic receptor | CHO-M1 cells, Fluo-4 calcium fluorescence, agonist mode; active compounds read high | B-score at 10 µM | 64,000 compounds, 3% hits;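 active means fluorescence rise, raw or as B-score row- and column-corrected plate score, outside the 99.7% band of its plate's samples, either direction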
FXIIa mix inh: blocks human factor XIIa in pooled compound mixtures. P00748. inhibition, % at 5 µM. 62,000 compounds, 0.2% hits. purified FXIIa, fluorogenic substrate;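 further: 0% = enzyme without compound and 100% = no enzyme blank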
FXIa inh mix: blocks human factor XIa in pooled compound mixtures. P03951. purified FXIa, fluorogenic substrate. inhibition, % at 5 µM. 62,000 compounds, 0.19% hits. AID 680;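 further: each value is inhibition by a whole ten-compound pool holding the compound; 0% = enzyme with no mixture and 100% = wells lacking enzyme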
M1 antag: antagonists of rat M1 muscarinic receptor; AID 628; CHO-M1 cells, Fluo-4 calcium, ACh EC80 antagonist mode; active compounds read low; 64,000 compounds, 3.4% hits; B-score at 10 µM; P08482;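 active means calcium fluorescence response, raw or row-and-column corrected B-score, differing from the plate sample mean either way at a set confidence level, mostly lower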
Active calls of the source: *. Unless noted, no stated cut-off is given here; in the data, active means inhibition above about 20% (passing the limit was not always enough); inactive means the rest.

Screening Cc1ccc(-c2nc3ncccc3o2)cc1NC(=O)c1cc2ccccc2o1 returned D1 allo mod 0.557, DAT uptake mod -0.196, M1 ag 1.78, FXIIa mix inh -3.9, FXIa inh mix 9.6 and M1 antag -0.498.
`CCCCCCNC(=O)C(C#N)c1nc2ccccc2nc1N1CCCC1` (stereo not given) gave D1 allo mod -1.06, DAT uptake mod 1.26, M1 ag -0.0989, FXIIa mix inh 12.3, FXIa inh mix 1.1 and M1 antag 1.14*.
Screening CCn1c(=S)sc2c(=O)[nH]c(C)nc21 returned DAT uptake mod -9.03*, FXIIa mix inh 2.5 and FXIa inh mix 8.8.
For Nc1c2c(nc3ccn(-c4ccccc4)c(=O)c13)CCCCC2 the results were D1 allo mod -4.71*, DAT uptake mod -1.11, M1 ag 0.343, FXIIa mix inh 0.8, FXIa inh mix 0.1 and M1 antag -1.55.
Cc1ccccc1C(=O)c1cccn1CC(=O)NCc1ccco1 was read as D1 allo mod -0.128, DAT uptake mod 0.0191, M1 ag -0.745, FXIIa mix inh -1.9, FXIa inh mix -11.0 and M1 antag 0.715.
`Cc1ccnc(Nc2nc3ccccc3o2)n1` gave D1 allo mod -4.44*, DAT uptake mod 0.0551, M1 ag 0.36, FXIIa mix inh 4.6, FXIa inh mix 1.3 and M1 antag 0.486.
For COc1ccc(OCC(O)COc2ccc(C(=O)O)cc2)cc1 (stereo not given) the results were D1 allo mod -0.163, DAT uptake mod 2.67*, M1 ag -0.848, FXIIa mix inh 2.1, FXIa inh mix 3.0 and M1 antag -0.548.
COc1ccc(C(OC(=O)c2ccco2)C(=O)NCC2CCCO2)cc1 (stereo not given) was read as D1 allo mod 0.583, DAT uptake mod -7.27*, M1 ag -0.0693, FXIIa mix inh 7.6, FXIa inh mix -1.7 and M1 antag 0.599.
`Cc1cc(C)nc(N2CCC(C(=O)O)CC2)n1` gave D1 allo mod -0.831, DAT uptake mod 0.542, M1 ag -0.381, FXIIa mix inh -15.8, FXIa inh mix -8.6 and M1 antag 0.28.
Screening COCCNC(=O)c1ccccc1-c1ccccc1C(=O)O returned D1 allo mod 1.53, DAT uptake mod 0.163, M1 ag -0.485, FXIIa mix inh 9.1, FXIa inh mix -3.6 and M1 antag 0.231.
`CCC(CO)Nc1ncnc2c1cnn2-c1ccc(Cl)cc1` (stereo not given) gave D1 allo mod -5.72*, DAT uptake mod 0.768, M1 ag 1.5, FXIIa mix inh -15.0, FXIa inh mix 8.6 and M1 antag -0.714.
For O=C(CCN1CCN(c2ccc(Cl)cc2)CC1)Nc1ccccc1F the results were D1 allo mod -0.305, DAT uptake mod 0.63, M1 ag 0.0296, FXIIa mix inh 8.2, FXIa inh mix -1.9 and M1 antag 2.1*.
Screening CCCCN(CCCNC(=O)C1CCN(S(=O)(=O)CC)CC1)c1ccccc1 returned D1 allo mod 0.227, DAT uptake mod -0.18, M1 ag -0.232, FXIIa mix inh 3.4, FXIa inh mix 4.9 and M1 antag -0.0383.
For S=C(NN=C(C1CC1)C1CC1)Nc1ccccc1 the results were DAT uptake mod 0.00642.
Screening CCOC(=O)CC(=O)CSc1nc(C)cc(-c2cccnc2)c1C#N returned D1 allo mod -0.65, DAT uptake mod -0.0119, M1 ag 0.0238, FXIIa mix inh 7.0, FXIa inh mix 4.8 and M1 antag 0.248.
For CCCN(CCC)C(=O)CC(c1ccccc1)c1cc(C)ccc1O (stereo not given) the results were DAT uptake mod 2.52*.
`Cc1ccc(-c2noc(CCC(=O)N3CCCC3)n2)cc1` gave D1 allo mod 0.0967, DAT uptake mod 0.261, M1 ag -0.762, FXIIa mix inh 1.4, FXIa inh mix 6.4 and M1 antag 0.684.
COc1cc(C2NC(C(=O)O)CS2)ccc1OCc1ccccc1C#N (stereo not given) was read as D1 allo mod -2.8*, DAT uptake mod 0.575, FXIIa mix inh 5.8 and FXIa inh mix 1.3.
Screening CCOC(=O)CCc1c(C)c2ccc(OCC(=O)N(CC)CC)c(C)c2oc1=O returned D1 allo mod -0.00453, DAT uptake mod 2.69*, M1 ag -0.209, FXIIa mix inh -12.5, FXIa inh mix 2.5 and M1 antag -0.087.
Cc1nnc(NC(=O)Cc2ccc(OCc3c(C)noc3C)cc2)s1 was read as D1 allo mod -3.05*, DAT uptake mod 0.508, M1 ag 0.0639, FXIIa mix inh 6.2, FXIa inh mix -2.5 and M1 antag -0.213.
For COC(=O)Cn1c(C(F)(F)F)nc2ccccc21 the results were DAT uptake mod 0.0695.
CCOC(=O)c1c2n(c3c(NCc4ccccc4)ncnc13)CCCC2 was read as D1 allo mod -0.505, DAT uptake mod 2.26*, M1 ag -0.655, FXIIa mix inh 5.2, FXIa inh mix -2.4 and M1 antag -0.869.
For Cc1cc(C)cc(OCC(=O)OCC(=O)c2ccc3c(c2)NC(=O)CO3)c1 the results were DAT uptake mod -0.309.
Screening CCOC(=O)C1CCCN(c2nc3ccccc3nc2C(C#N)C(=O)NCc2ccccc2)C1 (stereo not given) returned D1 allo mod 0.615, DAT uptake mod -0.0508, M1 ag 20.9*, FXIIa mix inh 2.7, FXIa inh mix -2.7 and M1 antag 0.0258.
Screening c1ccc2[nH]c(CN3CCCCC3)nc2c1 returned DAT uptake mod -0.525.
Screening COc1cc2cc(CN(Cc3nnnn3Cc3ccco3)C3CCCCC3)c(=O)[nH]c2cc1OC returned D1 allo mod 2.53, DAT uptake mod 3*, M1 ag 0.0257, FXIIa mix inh 7.3, FXIa inh mix 1.4 and M1 antag 0.445.
For CN(C(=O)COc1cc(=O)n(C)c2ccccc12)c1ccc(Cl)cc1 the results were D1 allo mod -0.171, DAT uptake mod 0.757, M1 ag -0.115, FXIIa mix inh 10.9, FXIa inh mix 8.2 and M1 antag -0.423.
CCOC(=O)c1ccccc1NC1CC(=O)N(c2ccccc2C)C1=O (stereo not given) was read as D1 allo mod 0.695, DAT uptake mod 0.811, M1 ag 1.16, FXIIa mix inh -20.8, FXIa inh mix -1.2 and M1 antag 1.79.
Screening O=C1c2cccnc2C(Nc2ccccc2)N1Cc1ccco1 (stereo not given) returned DAT uptake mod -0.889.
`Cc1cccc(C2=NN(c3ccc(Br)cc3)[C@@H](C(=O)N3CCOC3=O)[C@@H]2c2ccc(F)cc2)c1` gave DAT uptake mod -0.677.
Screening O=C(C1CCCN(S(=O)(=O)c2cccc3nonc23)C1)N1CCN(c2ccccc2)CC1 (stereo not given) returned DAT uptake mod -0.169.
`O=C(O)CCCC(=O)Nc1ccc(Br)cc1` gave DAT uptake mod 0.568.
Screening CCCn1c(CN2CCN(c3cccc(Cl)c3)CC2)nc2c1c(=O)n(C)c(=O)n2C returned D1 allo mod -2.83, DAT uptake mod -1.35, M1 ag 10.6*, FXIIa mix inh 1.5, FXIa inh mix 4.9 and M1 antag -2.49*.
For c1ccc2c(c1)OCC(c1nnc3n1-c1ccccc1SC3)O2 (stereo not given) the results were D1 allo mod 1.91, DAT uptake mod 0.361, M1 ag -0.639, FXIIa mix inh 7.0, FXIa inh mix -3.5 and M1 antag -0.0186.
For O=C(c1ccc(Br)o1)N1CCN=C1SCc1cccnc1 the results were D1 allo mod 1.05, DAT uptake mod 2.36*, M1 ag -0.152, FXIIa mix inh -18.0, FXIa inh mix 7.6 and M1 antag 0.00549.
